# Measured values: PubChem BioAssay (NCATS)
# Inconclusive results are not listed. Calls of active or inactive are those of the source. Calls come from the whole dose curve; as a rule, active = well fitted inhibition curve with a large enough effect; inconclusive = small, poorly fitted or top-dose-only effect; inactive = flat fitted curve, though single readings scatter.
# Tested on: NIH3T3
# Test: Cytotoxic Profiling of Annotated Libraries Using Quantitative High-Throughput Screening (AID 1296008); for max response: % is set by controls: 0 for no effect and ±100 for the full control effect
# Conditions: Five cell lines viability, CellTiter-Glo ATP luminescence, 48-72 h; max response: hits give low values
# Outline: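 Compounds were pin-transferred onto cells and incubated 48 or 72 hr at 37 degree Celsius, 95% humidity. CellTiter-Glo was added, plates sat 10 min at room temperature, then ATP-coupled luminescence was imaged as the viability read-out.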
# Note: nearly all actives have a fitted effect of over 60% in size.
SMILES,outcome,max response
COc1ccccc1N1CCN(CC(C(=O)NC(C)(C)C)c2ccccc2)CC1 (configuration not stated),inactive,
COc1ccc(CCc2nc3cc(-c4c(C)noc4C)ccc3n2CC(C)N2CCOCC2)cc1Cl (configuration not stated),,-17.1% (inactive)
Fc1ccc(CN2CCC(Nc3ccc(C(F)(F)F)nn3)CC2)cc1F,,-5.8% (inactive)
COc1c(F)cccc1C(=O)N1C[C@@H](C)CC[C@H]1CNc1ccc(Br)cn1,,-27.7% (inactive)
C/C=C/C=C/C=C/C(=O)O[C@@H]1C=C(CO)C(O)(C(=O)OC)[C@@]2(C)CCCC(C)(C)C12 (some centres not stated),,4.09% (inactive)
COc1cc2c(cc1OCCCN1CCCC1)N=C(N)C21CCC1,inactive; activator,
CC(C)c1c(O)ccc2c1CC[C@H]1C(C)(C)CCC[C@]21C,inactive,

# Tested on: HACAT
# Test: qHTS assay to identify novel small-molecules to repurpose for Merkel cell carcinoma treatment (AID 1296009)
# Conditions: MCC and control cell lines, CellTiter-Glo viability, 72 h; at 44.8 µM (top of the series) unless noted
# Outline: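 Cells exposed to NPC (8-point) and MIPE (11-point) compound dilutions for 72 hr at 37 degree celsius; viability read by CellTiter-Glo luminescence, normalized to no-cell and DMSO in-plate controls.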
row,SMILES,outcome
1,COc1ccc(NC(=O)c2ccc(-c3ccc(C(=N)N)cc3C)cc2)cc1N1CCN(C)CC1,inactive
2,CC1=C2C[C@@]3(C)C(CCC[C@@H]3C)C(O)C2OC1=O (some centres not stated),inactive
3,Cc1[nH]c2ccccc2c1CCNC(=O)c1cccs1,inactive
4,CNC(C)C(=O)NC(C(=O)N1CCCC1C(=O)Nc1snnc1-c1ccccc1)C1CCCCC1 (configuration not stated),inactive
5,C/C=C/C=C/C(=O)O[C@@H]1C=C2COC(=O)[C@]2(O)[C@@]2(C)CCCC(C)(C)[C@H]12,inactive
6,C/C=C(/C=C(C)/C=C/C=C/C=C(\C)C(=O)C12OC1C(O)(CCO)NC2=O)C(=O)OC (configuration not stated),inactive [at 17.4 µM]
7,CN(C)CCOc1cc(NS(=O)(=O)c2c(Cl)cc(C(F)(F)F)cc2Cl)ccc1Cl,inactive
8,COc1cc(O)cc(/C=C/c2cccc(O)c2)c1,inactive
9,O=C(NCCCn1ccnc1)c1cc(-c2ccco2)on1,inactive
10,CC[C@H](C)/C=C(C)/C=C/C1=CC2=C(Cl)C(=O)[C@](C)(O)[C@H](OC(C)=O)[C@H]2CO1,inactive
11,CC(C)(C)Sc1c(CC(C)(C)C(=O)O)n(Cc2ccc(Cl)cc2)c2ccc(OCc3ccc4ccccc4n3)cc12,inactive
12,CCOC(=O)CCNc1cc(N2CCc3ccccc3CC2)nc(-c2cccnc2)n1,inactive
13,O=S(=O)(Cc1ccccc1)Nc1ccc(-c2ccc3c(cnn3-c3ccc(F)cc3)c2)c(C(F)(F)F)c1,inactive
14,COc1ccncc1C(=O)NC(=O)Nc1ccc(-c2ccccc2)c(C(F)(F)F)c1,inactive
15,CNCCC(c1cccs1)c1ccc(O)c2ccccc12 (configuration not stated),inactive
16,CN(C)N(C)C(=O)[C@@]1(Cc2ccccc2)CCCN(C(=O)[C@@H](Cc2c[nH]c3ccccc23)NC(=O)C(C)(C)N)C1,inactive
17,C=C(CCC1C(C)(O)CCC2C(C)(C)C(O)CCC12C)C(O)CO (configuration not stated),inactive
18,COc1cccc(N2CCN(C3=Nc4c(F)cccc4[C@H](CC(=O)O)N3c3cc(C(F)(F)F)ccc3OC)CC2)c1,inactive
19,Fc1ccc(CN2CCC(Nc3ccc(C(F)(F)F)nn3)CC2)cc1F,inactive
20,CC(C)c1c(O)ccc2c1CC[C@H]1C(C)(C)CCC[C@]21C,inactive
